PubChem BioAssay
The source made the active and inactive calls.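 How the source made its calls, unless noted: active means inhibition above 20% together with a positive visual image hit; inconclusive means visual image hit but inhibition not above 20%; inactive means no visual image hit.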

Columns and labels:
[1] = inhibitors of TNFa-induced NFkB p65 translocation, primary screen, imaging, HUVEC, MLSMR starter and 10KST1 sets (AID 438); details: HUVEC TNFa-induced p65 nuclear translocation; cell count: measured here: nuclei count (cytotoxicity indicator), at 2.08 µM; inhibition: at 2 µM, stronger effect = higher value, 0% TNFa-plus-vehicle, 100% no-TNFa wells;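 further: compound added about 3h40 before a 20 min TNFalpha stimulation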;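 on inhibition: signal is the nuclear over cytoplasmic p65 intensity ratio per well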
[2] = reduction of polyQ htt aggregates in cells – imaging, exon1htt(103Q)mCFP cells, high-content imaging, primary screen (AID 483;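 active means visual image review flags a hit and inhibition of aggregation exceeds 20%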;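 further: compound exposure lasted 3 days before fixation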;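 on nuclei count: percent of the per-plate median nuclei count of sample wells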); details: exon1htt(103Q)mCFP cell line, aggregate imaging, at 2 µM; inhibition of aggregation: stronger effect = higher value; nuclei count: measured here: cell count, toxicity
[3] = endothelial E-selectin expression blockers – imaging, HUVEC, immunofluorescence, MLSMR starter and 10KST1 sets, primary screen (AID 487;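 active means visually confirmed hit in the image check and inhibition above 20%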;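 on inhibition: signal is fraction of cell area covered by stained E-selectin grains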;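 on nuclei count: 100% = median nuclei count of all wells on the same plate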); details: HUVEC TNFalpha-induced E-selectin immunofluorescence imaging, at 2 µM; inhibition: stronger effect = higher value; nuclei count: measured here: cell number, toxicity
[4] = target: Voltage-gated potassium channel subunit beta-2 (Rattus norvegicus) (UniProt P62483); test: inhibitors of rat Kvbeta2 reductase activity – biochemical, NADPH fluorescence, primary screen (AID 622;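 active means fluorescence slope higher than the sample average by over 3 SD, cut at about -0.22 in these data, passing the limit was not always enough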;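 further: slope of raw intensity against log time taken from 70 to 1610 s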); details: recombinant KvBeta, 4-cyanobenzaldehyde reduction, at 10 µM, stronger effect = higher value
Sequence of Voltage-gated potassium channel subunit beta-2 (Rattus norvegicus) (P62483 whole entry, looked up): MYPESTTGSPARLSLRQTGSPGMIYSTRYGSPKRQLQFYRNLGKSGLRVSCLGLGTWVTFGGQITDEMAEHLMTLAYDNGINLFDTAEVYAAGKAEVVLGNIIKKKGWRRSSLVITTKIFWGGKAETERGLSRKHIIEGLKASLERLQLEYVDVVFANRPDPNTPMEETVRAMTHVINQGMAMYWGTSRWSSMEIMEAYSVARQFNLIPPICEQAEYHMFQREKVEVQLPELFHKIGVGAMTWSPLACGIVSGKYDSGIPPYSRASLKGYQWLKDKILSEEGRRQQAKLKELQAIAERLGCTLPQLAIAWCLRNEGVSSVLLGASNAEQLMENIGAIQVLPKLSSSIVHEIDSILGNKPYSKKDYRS

[5] = target: Voltage-gated potassium channel subunit beta-2 (Rattus norvegicus) (UniProt P62483); test: enhancers of rat Kvbeta2 NADPH turnover – biochemical, NADPH fluorescence, primary screen (AID 623;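 active means NADPH fluorescence slope more negative than the mean of all samples by about 3 SD, 99.7% confidence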;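 further: fluorescence intensity change per second fitted from 20 to 320 s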); details: Recombinant KvBeta, NADPH fluorescence decrease slope, 10 min; at 10 µM; stronger effect = lower value
[6] = target: Alpha-2C adrenergic receptor (Homo sapiens) (UniProt P18825); test: compounds altering alpha2C-coupled GIRK flux – cell-based, HEK293 alpha2C/GIRK1/2, thallium flux, primary screen (AID 624;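 active means fluorescence slope after compound addition differing from the mean of all screened samples at 99.7% confidence, in either direction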;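 further: slope of fluorescence ratio to pre-addition baseline per second over 15 to 24 s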); details: thallium flux BTC fluorescence, at 10 µM, actives lie on both sides
Sequence of Alpha-2C adrenergic receptor (Homo sapiens) (P18825 whole entry, looked up): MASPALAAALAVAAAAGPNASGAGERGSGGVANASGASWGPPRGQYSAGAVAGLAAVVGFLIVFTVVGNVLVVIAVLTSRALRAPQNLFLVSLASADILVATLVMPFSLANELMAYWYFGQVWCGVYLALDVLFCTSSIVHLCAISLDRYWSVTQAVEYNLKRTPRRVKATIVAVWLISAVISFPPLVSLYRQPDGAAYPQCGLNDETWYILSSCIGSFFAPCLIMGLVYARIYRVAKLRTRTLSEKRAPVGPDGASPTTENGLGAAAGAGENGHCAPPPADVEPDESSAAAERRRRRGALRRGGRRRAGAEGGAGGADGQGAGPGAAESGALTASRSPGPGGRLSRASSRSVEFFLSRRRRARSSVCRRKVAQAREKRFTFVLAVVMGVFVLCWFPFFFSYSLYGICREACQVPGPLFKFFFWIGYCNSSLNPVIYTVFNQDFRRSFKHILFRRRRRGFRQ

[7] = blockers of RIG-like receptor reporter activation – cell-based, Sendai virus stimulus, luciferase, 10K MLSCN set, TLR/RLR signaling modifier project, primary screen (AID 602276;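 active means inhibition at or above 50% at 10 µM; inactive means inhibition below 50%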;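 further: firefly luciferase from ISG56 promoter only with Renilla not read in this screen; 0% = Sendai virus plus DMSO and 100% = medium plus DMSO without virus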); details: HEK293 RL24 IRF3 luciferase reporter, at 10 µM, stronger effect = higher value
[8] = TLR3 IRF3 reporter activation blockers – cell-based, poly I:C stimulus, luciferase, 10K MLSCN set, primary screen (AID 602277;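 active means inhibition of the reporter signal at or above 50%; inactive means inhibition below 50%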); details: HEK293-TLR3 RL24 IRF3 luciferase reporter, at 10 µM, stronger effect = higher value

Compound | cell count [1] | inhibition [1] | inhibition of aggregation [2] | nuclei count [2] [%] | inhibition [3] | nuclei count [3] [%] | fluorescence slope [4] | NADPH fluorescence slope [5] | slope [6] | inhibition [7] | inhibition [8]
CC(C)(C)n1nnnc1C(c1ccccc1)N1CCc2ccccc2C1 (centres undefined) | 481 | 2.9% (inactive) | 16% (inactive) | 115 | 11.4% (inactive) | 110 | -0.48 (inactive) | -0.000258 (inactive) | 0.00496 (inactive) | 20.4% (inactive) | 30.1% (inactive)
Cc1nc2scc(-c3cccs3)c2c(=O)n1-n1cccc1 | 506 | 10.6% (inactive) | 10.9% (inactive) | 102 | -398% (inactive) | 140 | -0.333 (inactive) | 1.9e-05 (inactive) | 0.00572 (inactive) | 4.56% (inactive) | 18.4% (inactive)
O=C(CSc1nnc(-c2ccccc2F)o1)OCc1ccccc1 | 323 | 8.7% (inactive) | -1.8% (inactive) | 89.1 | -69.6% (inactive) | 99.9 | -0.428 (inactive) | 1.9e-05 (inactive) | 0.00527 (inactive) | 4.91% (inactive) | 34.1% (inactive)
COc1ccc(CNCC(=O)Nc2cc(C)nn2-c2nc(C)cc(C)n2)cc1OC | 431 | 6.7% (inactive) | -0.4% (inactive) | 104 | -481% (inactive) | 152 | -0.497 (inactive) | -2.4e-05 (inactive) | 0.00701 (inactive) | 21.1% (inactive) | 32.1% (inactive)
CC(O)CN1C(=O)C(CC(=O)Nc2ccc(Cl)cc2)SC1=Nc1ccccc1 (centres undefined) | 671 | -3.9% (inactive) | -11.8% (inactive) | 119 | -16.8% (inactive) | 116 | -0.453 (inactive) | -0.000376 (inactive) | 0.00536 (inactive) | 2.35% (inactive) | 11.1% (inactive)
CC1CN(CC(O)COc2ccccc2C(C)(C)C)CC(C)O1 (centres undefined) | 609 | -29.6% (inactive) | -10.6% (inactive) | 108 | -32.5% (inactive) | 101 | -0.509 (inactive) | 1.1e-05 (inactive) | 0.00559 (inactive) | 10.2% (inactive) | 23.2% (inactive)
O=C(CCC1COc2ccccc2O1)NCC1COc2ccccc2O1 (centres undefined) | 568 | 2.4% (inactive) | -5.5% (inactive) | 117 | -72.2% (inactive) | 85.5 | -0.499 (inactive) | -2.5e-05 (inactive) | 0.0058 (inactive) | 13.4% (inactive) | 19.2% (inactive)
CC(Sc1nnnn1C)C(=O)Nc1ccc(Oc2ccccc2)cc1 (centres undefined) | 354 | 0.5% (inactive) | -25.9% (inactive) | 105 | -72.3% (inactive) | 125 | -0.505 (inactive) | -2.8e-05 (inactive) | 0.00778 (inactive) | -8.41% (inactive) | -9.23% (inactive)
O=c1c2c(-c3ccccc3)csc2nc2n1CCC2 | 518 | -18.3% (inactive) | -0.8% (inactive) | 87 | 20.1% (inactive) | 144 | -0.588 (inactive) | -8.9e-06 (inactive) | 0.00513 (inactive) | -15.3% (inactive) | 1.9% (inactive)
O=S(=O)(NCc1cn2ccccc2n1)c1cc(F)ccc1F | 282 | 4.3% (inactive) | 19.7% (inactive) | 78.5 | 9.5% (inactive) | 88.5 | -0.287 (inactive) | -5.3e-05 (inactive) | 0.00441 (inactive) | -0.696% (inactive) | 8.79% (inactive)
CCOC(=O)c1ccc(N(CC(=O)NC2CCCC2)C(=O)CNC(=O)c2ccco2)cc1 | 626 | -7.8% (inactive) | 5.5% (inactive) | 79.3 | -11.3% (inactive) | 105 | -0.508 (inactive) | -5.1e-05 (inactive) | 0.0066 (inactive) | 15.3% (inactive) | 18.5% (inactive)
COc1cccc(NC(=O)CSc2nnc(-c3cc(-c4ccccn4)nc4ccccc34)o2)c1 | 578 | -14.5% (inactive) | -14.5% (inactive) | 112 | -102% (inactive) | 141 | -0.57 (inactive) | -2e-06 (inactive) | 0.00553 (inactive) | 1.87% (inactive) | 0.453% (inactive)
O=C(O)CC1=C(O)C(=O)N(c2ccccc2)C1c1ccccc1 (centres undefined) | 405 | 1.1% (inactive) | 6.7% (inactive) | 111 | -61.5% (inactive) | 117 | -0.391 (inactive) | -4e-05 (inactive) | 0.00537 (inactive) | 4.01% (inactive) | 29.8% (inactive)
CN(C)CCCn1c(N)c(C#N)c2nc(C#N)c(C#N)nc21 | 735 | -14.6% (inactive) | 0% (inactive) | 128 | -55.1% (inactive) | 106 | -0.0856 (active) | -1.8e-05 (inactive) | 0.00617 (inactive) | 48.9% (inactive) | 79.3% (active)
CCOC(=O)N1CCC2(O)CCCCC2C1c1ccc(F)cc1 (centres undefined) | 450 | -1.7% (inactive) | -11.2% (inactive) | 108 | -73.3% (inactive) | 109 | -0.439 (inactive) | 1.9e-05 (inactive) | 0.00629 (inactive) | 14.6% (inactive) | 22.6% (inactive)
O=C(Nc1cccc(Cl)c1)N1CCN(Cc2ccccc2)CC1 | 652 | 1.3% (inactive) | -6.8% (inactive) | 99.5 | -40% (inactive) | 106 | -0.529 (inactive) | -3.3e-05 (inactive) | 0.00631 (inactive) | -35.1% (inactive) | -81.7% (inactive)
Cc1ccc(C(C)C)c(OCCn2c(=O)oc3ccccc32)c1 | 540 | -5.9% (inactive) | 0.7% (inactive) | 89.4 | -32.5% (inactive) | 77.7 | -0.416 (inactive) | 2.5e-05 (inactive) | 0.00298 (inactive) | -13.6% (inactive) | -27.2% (inactive)
O=C(Nc1cccc2ccccc12)N1CCOCC1 | 654 | -3.4% (inactive) | -12% (inactive) | 116 | -33.2% (inactive) | 106 | -0.341 (inactive) | -6.3e-05 (inactive) | 0.00634 (inactive) | 18.7% (inactive) | 23.7% (inactive)
COc1ccccc1CN1C(=S)SC(C)(C)C1NO (centres undefined) | 487 | 10.4% (inactive) | -2.9% (inactive) | 88.5 | 30.1% (inactive) | 105 | -0.499 (inactive) | -3.5e-05 (inactive) | 0.00451 (inactive) | 15.8% (inactive) | 21.5% (inactive)
